What all share (assay): PBM; 200 nM protein, PBS
Common to all, as to conditions: dsDNA, one strand shown

In assay [1] the target is T1, SIX6 (Homo sapiens, UniProt O95475 114-200, L167I).
T1 sequence: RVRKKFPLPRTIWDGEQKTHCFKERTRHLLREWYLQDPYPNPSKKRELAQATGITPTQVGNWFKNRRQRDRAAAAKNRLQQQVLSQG

For assay [2], the target named is T2, SIX6 (Homo sapiens, UniProt O95475 114-200, L143V).
T2 sequence: T1 sequence with L30V, I54L

Assay [3] concerns the target T3, SIX6 (Homo sapiens, UniProt O95475 114-200, T165P).
T3 sequence: T1 sequence with T52P, I54L

Assay [4] has as its target T4, SIX6 (Homo sapiens, UniProt O95475 114-200, L167M).
T4 sequence: T1 sequence with I54M

Assay [5] concerns the target T5, SIX6 (Homo sapiens, UniProt O95475 114-200, L143I).
T5 sequence: T1 sequence with L30I, I54L

Assay [6] concerns the target T6, SIX6 (Homo sapiens, UniProt O95475 114-200).
T6 sequence: T1 sequence with I54L

The target of assay [7] is T7, SIX6 (Homo sapiens, UniProt O95475 114-200, H141N).
T7 sequence: T1 sequence with H28N, I54L

Assay [8] has as its target T8, SIX6 (Homo sapiens, UniProt O95475 114-200, L143M).
T8 sequence: T1 sequence with L30M, I54L

Assay [9] concerns the target T9, SIX6 (Homo sapiens, UniProt O95475 114-200, T165G).
T9 sequence: T1 sequence with T52G, I54L

The target of assay [10] is T10, SIX6 (Homo sapiens, UniProt O95475 114-200, T139Q).
T10 sequence: T1 sequence with T26Q, I54L

Assay [11] addresses T11, SIX6 (Homo sapiens, UniProt O95475 114-200, T165A).
T11 sequence: T1 sequence with T52A, I54L

Assay [12] addresses T12, SIX6 (Homo sapiens, UniProt O95475 114-200, L167V).
T12 sequence: T1 sequence with I54V

For assay [13], the target named is T13, SIX6 (Homo sapiens, UniProt O95475 114-200, T165I).
T13 sequence: T1 sequence with T52I, I54L

The target of assay [14] is HOXA7 (Homo sapiens, UniProt P31268 116-202).
Chain of HOXA7 (Homo sapiens, UniProt P31268 116-202) (P31268 116-202): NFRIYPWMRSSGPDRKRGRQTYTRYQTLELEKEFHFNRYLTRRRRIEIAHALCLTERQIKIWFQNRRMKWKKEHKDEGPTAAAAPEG
Assay [15] concerns the target HOXA7 (Homo sapiens, UniProt P31268 116-202, W177C).

Positions count from the first letter of the chain named.

Chain of HOXA7 (Homo sapiens, UniProt P31268 116-202, W177C) (P31268 116-202 W177C): as the sequence (P31268 116-202) above, with W62C counted along it

On to GATCAGCC, for which the binding signal is 10.2 upbm affinity estimate (log intensity, higher = more binding, comparable within an allelic series) with SIX6 [1]; 9.81 upbm affinity estimate (log intensity, higher = more binding, comparable within an allelic series) with SIX6 [2]; 9.41 upbm affinity estimate (log intensity, higher = more binding, comparable within an allelic series) in the assay with SIX6 [3]; 10 upbm affinity estimate (log intensity, higher = more binding, comparable within an allelic series) in the assay with SIX6 [4]; 9.82 upbm affinity estimate (log intensity, higher = more binding, comparable within an allelic series) with SIX6 [5]; 10.3 upbm affinity estimate (log intensity, higher = more binding, comparable within an allelic series) with SIX6 [6].

For ATCCTAAT, the binding signal with SIX6 [1] is 10.2 upbm affinity estimate (log intensity, higher = more binding, comparable within an allelic series); with SIX6 [7] it was 10.2 upbm affinity estimate (log intensity, higher = more binding, comparable within an allelic series); with SIX6 [4] it was 10.1 upbm affinity estimate (log intensity, higher = more binding, comparable within an allelic series); with SIX6 [8], 10.2 upbm affinity estimate (log intensity, higher = more binding, comparable within an allelic series); in the assay with SIX6 [9] it was 10.2 upbm affinity estimate (log intensity, higher = more binding, comparable within an allelic series); in the assay with SIX6 [10], 10.5 upbm affinity estimate (log intensity, higher = more binding, comparable within an allelic series). Moreover, the binding signal in the assay with SIX6 [11] was 10.2 upbm affinity estimate (log intensity, higher = more binding, comparable within an allelic series); with SIX6 [12] it was 10.1 upbm affinity estimate (log intensity, higher = more binding, comparable within an allelic series); with SIX6 [6], 10.2 upbm affinity estimate (log intensity, higher = more binding, comparable within an allelic series); in the assay with SIX6 [13], 10.2 upbm affinity estimate (log intensity, higher = more binding, comparable within an allelic series).

GGATAGTA: the binding signal in the assay with SIX6 [1] was 10.4 upbm affinity estimate (log intensity, higher = more binding, comparable within an allelic series); with SIX6 [7], 10.3 upbm affinity estimate (log intensity, higher = more binding, comparable within an allelic series); with SIX6 [3], 9.87 upbm affinity estimate (log intensity, higher = more binding, comparable within an allelic series); in the assay with SIX6 [4], 10.3 upbm affinity estimate (log intensity, higher = more binding, comparable within an allelic series); with SIX6 [5], 10.2 upbm affinity estimate (log intensity, higher = more binding, comparable within an allelic series); with SIX6 [9], 10.4 upbm affinity estimate (log intensity, higher = more binding, comparable within an allelic series). Also, the binding signal in the assay with SIX6 [10] was 10.6 upbm affinity estimate (log intensity, higher = more binding, comparable within an allelic series); in the assay with SIX6 [12] it was 10.3 upbm affinity estimate (log intensity, higher = more binding, comparable within an allelic series); with SIX6 [6], 10.4 upbm affinity estimate (log intensity, higher = more binding, comparable within an allelic series); with SIX6 [13], 10.3 upbm affinity estimate (log intensity, higher = more binding, comparable within an allelic series).

On to AATACGAT, for which the binding signal in the assay with SIX6 [1] was 10.6 upbm affinity estimate (log intensity, higher = more binding, comparable within an allelic series); with HOXA7 [14], 9.45 upbm affinity estimate (log intensity, higher = more binding, comparable within an allelic series); in the assay with SIX6 [7], 10.5 upbm affinity estimate (log intensity, higher = more binding, comparable within an allelic series); with SIX6 [3], 9.88 upbm affinity estimate (log intensity, higher = more binding, comparable within an allelic series); with SIX6 [4], 10.3 upbm affinity estimate (log intensity, higher = more binding, comparable within an allelic series); with SIX6 [8], 10.5 upbm affinity estimate (log intensity, higher = more binding, comparable within an allelic series). Moreover, the binding signal with SIX6 [5] was 10.1 upbm affinity estimate (log intensity, higher = more binding, comparable within an allelic series); in the assay with SIX6 [9], 10.5 upbm affinity estimate (log intensity, higher = more binding, comparable within an allelic series); in the assay with SIX6 [10] it was 10.7 upbm affinity estimate (log intensity, higher = more binding, comparable within an allelic series); with SIX6 [11] it was 10.5 upbm affinity estimate (log intensity, higher = more binding, comparable within an allelic series); with SIX6 [12], 10.3 upbm affinity estimate (log intensity, higher = more binding, comparable within an allelic series); with SIX6 [6], 10.5 upbm affinity estimate (log intensity, higher = more binding, comparable within an allelic series). In addition, the binding signal with SIX6 [13] was 10.4 upbm affinity estimate (log intensity, higher = more binding, comparable within an allelic series); with HOXA7 [15], 8.84 upbm affinity estimate (log intensity, higher = more binding, comparable within an allelic series).

For the sequence ATATCAAG, the binding signal is 11.1 upbm affinity estimate (log intensity, higher = more binding, comparable within an allelic series) in the assay with SIX6 [1]; 11 upbm affinity estimate (log intensity, higher = more binding, comparable within an allelic series) in the assay with SIX6 [8]; 11.1 upbm affinity estimate (log intensity, higher = more binding, comparable within an allelic series) with SIX6 [9]; 10.9 upbm affinity estimate (log intensity, higher = more binding, comparable within an allelic series) with SIX6 [12]; 10.9 upbm affinity estimate (log intensity, higher = more binding, comparable within an allelic series) in the assay with SIX6 [13].

With CCGTATCA, the binding signal in the assay with SIX6 [1] is 11.1 upbm affinity estimate (log intensity, higher = more binding, comparable within an allelic series); in the assay with SIX6 [7] it was 11.1 upbm affinity estimate (log intensity, higher = more binding, comparable within an allelic series); in the assay with SIX6 [9] it was 11.1 upbm affinity estimate (log intensity, higher = more binding, comparable within an allelic series); with SIX6 [10], 11.1 upbm affinity estimate (log intensity, higher = more binding, comparable within an allelic series); with SIX6 [11], 11.1 upbm affinity estimate (log intensity, higher = more binding, comparable within an allelic series); with SIX6 [13] it was 10.9 upbm affinity estimate (log intensity, higher = more binding, comparable within an allelic series).

Consider AGTTGTAT, for which the binding signal in the assay with SIX6 [1] is 10.2 upbm affinity estimate (log intensity, higher = more binding, comparable within an allelic series); with SIX6 [7] it was 10.2 upbm affinity estimate (log intensity, higher = more binding, comparable within an allelic series); with SIX6 [4] it was 10.1 upbm affinity estimate (log intensity, higher = more binding, comparable within an allelic series); with SIX6 [6], 10.3 upbm affinity estimate (log intensity, higher = more binding, comparable within an allelic series); with SIX6 [13] it was 10.2 upbm affinity estimate (log intensity, higher = more binding, comparable within an allelic series).

As to ATACCTCC, the binding signal was 10.3 upbm affinity estimate (log intensity, higher = more binding, comparable within an allelic series) in the assay with SIX6 [1]; 9.86 upbm affinity estimate (log intensity, higher = more binding, comparable within an allelic series) with SIX6 [2]; 10.4 upbm affinity estimate (log intensity, higher = more binding, comparable within an allelic series) with SIX6 [7]; 9.38 upbm affinity estimate (log intensity, higher = more binding, comparable within an allelic series) with SIX6 [3]; 10.5 upbm affinity estimate (log intensity, higher = more binding, comparable within an allelic series) in the assay with SIX6 [9]; 10.5 upbm affinity estimate (log intensity, higher = more binding, comparable within an allelic series) with SIX6 [10]. In addition, the binding signal with SIX6 [6] is 10.4 upbm affinity estimate (log intensity, higher = more binding, comparable within an allelic series).

TGACACCA: the binding signal was 10.3 upbm affinity estimate (log intensity, higher = more binding, comparable within an allelic series) with SIX6 [1]; 9.84 upbm affinity estimate (log intensity, higher = more binding, comparable within an allelic series) with SIX6 [4]; 11.2 upbm affinity estimate (log intensity, higher = more binding, comparable within an allelic series) with SIX6 [9]; 11.1 upbm affinity estimate (log intensity, higher = more binding, comparable within an allelic series) with SIX6 [11].

Regarding GATCCAAA, the binding signal was 10.4 upbm affinity estimate (log intensity, higher = more binding, comparable within an allelic series) with SIX6 [1]; 10.2 upbm affinity estimate (log intensity, higher = more binding, comparable within an allelic series) with SIX6 [7]; 9.67 upbm affinity estimate (log intensity, higher = more binding, comparable within an allelic series) with SIX6 [3]; 10 upbm affinity estimate (log intensity, higher = more binding, comparable within an allelic series) in the assay with SIX6 [4]; 10.4 upbm affinity estimate (log intensity, higher = more binding, comparable within an allelic series) with SIX6 [8]; 10.2 upbm affinity estimate (log intensity, higher = more binding, comparable within an allelic series) with SIX6 [9]. Moreover, the binding signal with SIX6 [10] is 10.5 upbm affinity estimate (log intensity, higher = more binding, comparable within an allelic series); with SIX6 [11], 10.2 upbm affinity estimate (log intensity, higher = more binding, comparable within an allelic series); with SIX6 [12], 10.1 upbm affinity estimate (log intensity, higher = more binding, comparable within an allelic series); with SIX6 [6], 10.3 upbm affinity estimate (log intensity, higher = more binding, comparable within an allelic series); with SIX6 [13] it was 10.2 upbm affinity estimate (log intensity, higher = more binding, comparable within an allelic series).

With GGTGTCAC, the binding signal with SIX6 [1] was 10.3 upbm affinity estimate (log intensity, higher = more binding, comparable within an allelic series); with SIX6 [4] it was 9.69 upbm affinity estimate (log intensity, higher = more binding, comparable within an allelic series); with SIX6 [9] it was 11.1 upbm affinity estimate (log intensity, higher = more binding, comparable within an allelic series); with SIX6 [11], 11.1 upbm affinity estimate (log intensity, higher = more binding, comparable within an allelic series).

As for ACTATACG, the binding signal in the assay with SIX6 [1] is 10 upbm affinity estimate (log intensity, higher = more binding, comparable within an allelic series); in the assay with SIX6 [7] it was 10 upbm affinity estimate (log intensity, higher = more binding, comparable within an allelic series); with SIX6 [4] it was 10.1 upbm affinity estimate (log intensity, higher = more binding, comparable within an allelic series); with SIX6 [9] it was 9.95 upbm affinity estimate (log intensity, higher = more binding, comparable within an allelic series); in the assay with SIX6 [11], 10 upbm affinity estimate (log intensity, higher = more binding, comparable within an allelic series); with SIX6 [12], 10 upbm affinity estimate (log intensity, higher = more binding, comparable within an allelic series). The binding signal is 10.1 upbm affinity estimate (log intensity, higher = more binding, comparable within an allelic series) in the assay with SIX6 [6] and 9.99 upbm affinity estimate (log intensity, higher = more binding, comparable within an allelic series) with SIX6 [13].

Turning to CTATACTA, the binding signal with SIX6 [1] is 10.2 upbm affinity estimate (log intensity, higher = more binding, comparable within an allelic series); with SIX6 [7], 10.1 upbm affinity estimate (log intensity, higher = more binding, comparable within an allelic series); in the assay with SIX6 [4], 10.2 upbm affinity estimate (log intensity, higher = more binding, comparable within an allelic series); with SIX6 [9] it was 10.2 upbm affinity estimate (log intensity, higher = more binding, comparable within an allelic series); in the assay with SIX6 [12], 10.1 upbm affinity estimate (log intensity, higher = more binding, comparable within an allelic series); with SIX6 [6], 10.2 upbm affinity estimate (log intensity, higher = more binding, comparable within an allelic series). Moreover, the binding signal with SIX6 [13] is 10.1 upbm affinity estimate (log intensity, higher = more binding, comparable within an allelic series).

The record behind these values is paper PMC11006913.
